This is an account of results in PubChem BioAssay (NCI).

The panel holds about 83,000 compounds, 20% with a hit somewhere; the sample as a whole holds those more often.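 Values shown are percent growth following 48 h exposure of cells in 96-well plates to a single concentration of compound; below 10 was considered active.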 Unmarked numbers belong to inactive results. Calls of active or inactive are those of the source.

Some test systems named below: DU-145 prostate; K-562 leukemia; MALME-3M melanoma; MDA-MB-231 breast; RXF 393 renal; SF-268 CNS; SF-295 CNS; SF-539 CNS; UACC-257 melanoma; M14 melanoma; HCT-15 colon; HT29 colon; SNB-75 CNS; SNB-19 CNS; U251 CNS; PC-3 prostate; SK-MEL-5 melanoma; UACC-62 melanoma; LOX IMVI melanoma; SK-MEL-28 melanoma.
Experiment in all cases: NCI-60 one-dose screen, 48 h (100 = growth as untreated, 0 = no growth, -100 = all killed)
Details in all cases: 10 µM unless noted

Regarding `CC(C)[C@H]1COC(=O)N1[C@@H]1C(=O)N([C@@H](CCC(=O)N2CCN(C3CCCC3)CC2)C(=O)N[C@@H]2CCCc3ccccc32)[C@@H]1/C=C/c1cccc(Cl)c1`, the growth with DU-145 prostate was 65.3%; with K-562 leukemia, 45.5%; in the test with MALME-3M melanoma it was 82.3%; with MDA-MB-231 breast it was 44.7%; with RXF 393 renal, 50%; in the test on SF-268 CNS, 28.5%. Further, the growth in the test on SF-295 CNS was 54%; in the test with SF-539 CNS it was 68.9%; in the test on UACC-257 melanoma, 20.5%; in the test on M14 melanoma it was 36.6%; in the test with HCT-15 colon, 34.1%; in the test on HT29 colon it was 13%. Also, the growth is 92% in the test on SNB-75 CNS; 56.6% in the test on SNB-19 CNS; 46.6% in the test with U251 CNS; 25.7% with PC-3 prostate; 11.7% in the test with SK-MEL-5 melanoma; 67.8% with UACC-62 melanoma. For the same molecule, the figures for the growth with LOX IMVI melanoma and in the test on SK-MEL-28 melanoma were -18.3% (active) and 71.7%, respectively.
As for `CC(C)=CCC[C@](C)(O)[C@H]1CC[C@]2(C)[C@@H]1CC[C@@H]1[C@@]3(C)CC/C(=N/O)C(C)(C)[C@@H]3CC[C@]12C`, the growth with DU-145 prostate was -15.4% [100 µM] (active); in the test on K-562 leukemia, 10.9% [100 µM]; in the test on MALME-3M melanoma, -69.7% [100 µM] (active); in the test with MDA-MB-231 breast, -34.2% [100 µM] (active); with RXF 393 renal, -32.5% [100 µM] (active); with SF-268 CNS, 11.5% [100 µM]. The growth was -66.5% [100 µM] (active) in the test on SF-295 CNS; -53.9% [100 µM] (active) in the test with SF-539 CNS; 19.8% [100 µM] in the test on UACC-257 melanoma; -13.6% [100 µM] (active) with M14 melanoma; 29.7% [100 µM] in the test on HCT-15 colon; -43.5% [100 µM] (active) with HT29 colon. Also, the growth with SNB-75 CNS is -38.8% [100 µM] (active); in the test with SNB-19 CNS, -28.8% [100 µM] (active); in the test on U251 CNS it was -81.5% [100 µM] (active); in the test on PC-3 prostate, -52.1% [100 µM] (active); in the test with SK-MEL-5 melanoma, -45.3% [100 µM] (active); in the test with UACC-62 melanoma, -59.2% [100 µM] (active). For the same molecule, the growth in the test on SK-MEL-28 melanoma is -36.1% [100 µM] (active).
Consider `O=C(Nc1cc(F)cc2cccnc12)c1cnc(N2CCNCC2)cn1`, for which the growth in the test on DU-145 prostate is 75.2%; with K-562 leukemia it was 19.8%; in the test on MALME-3M melanoma, 59.6%; with MDA-MB-231 breast, 71.8%; in the test on RXF 393 renal, 54.1%; with SF-268 CNS, 77.4%. In addition, the growth in the test on SF-295 CNS was 89.3%; in the test with SF-539 CNS it was 85.5%; in the test with UACC-257 melanoma it was 88%; in the test on M14 melanoma, 86.1%; in the test on HCT-15 colon, 40.5%; in the test on HT29 colon, 36.8%. The growth was 82.7% in the test with SNB-75 CNS; 87.7% in the test on SNB-19 CNS; 63.6% with U251 CNS; 63% in the test with PC-3 prostate; 91.1% with SK-MEL-5 melanoma; 101% in the test with UACC-62 melanoma. The growth in the test with SK-MEL-28 melanoma is 97.4%.
In the case of `CCN(CC)CC(C)Nc1ccc(C)c2sc3ccccc3c(=O)c12` (stereo unspecified), the growth in the test on DU-145 prostate was 82%; with K-562 leukemia, 44.2%; with MALME-3M melanoma, 65.2%; in the test on MDA-MB-231 breast it was 28.7%; in the test on RXF 393 renal it was 39.5%; in the test on SF-268 CNS, 58.9%. Moreover, the growth in the test with SF-295 CNS is 76.2%; in the test with SF-539 CNS, 44.2%; in the test on UACC-257 melanoma it was 0.527% (active); with M14 melanoma, 3.81% (active); in the test with HCT-15 colon, 32.5%; with HT29 colon, 26.8%. Moreover, the growth with SNB-75 CNS was 40.3%; in the test on SNB-19 CNS, 53.8%; in the test on U251 CNS, 37.4%; in the test on PC-3 prostate it was 47.6%; with SK-MEL-5 melanoma, -68.1% (active); in the test with UACC-62 melanoma, 3.87% (active). Also, the growth is 23.3% in the test with LOX IMVI melanoma and 38.9% in the test with SK-MEL-28 melanoma.
With `CC[C@]12C=CCN3CC[C@@]4(c5ccc(OC)cc5N(C)[C@H]4[C@@](O)(C(=O)OC)[C@@H]1OC(=O)CCC(=O)N[C@H](Cc1c[nH]c4ccccc14)C(=O)OC)[C@@H]32`, the growth was -49.9% [100 µM] (active) in the test on DU-145 prostate; 5.85% [100 µM] (active) in the test on K-562 leukemia; -68.8% [100 µM] (active) in the test on MALME-3M melanoma; -71% [100 µM] (active) in the test on MDA-MB-231 breast; -60.6% [100 µM] (active) in the test on RXF 393 renal; -43% [100 µM] (active) in the test with SF-268 CNS. The growth in the test with SF-295 CNS is -38.4% [100 µM] (active); with SF-539 CNS, -57.1% [100 µM] (active); in the test on UACC-257 melanoma, -29.2% [100 µM] (active); in the test with M14 melanoma it was -32.8% [100 µM] (active); in the test on HCT-15 colon, -24.1% [100 µM] (active); with HT29 colon, 5.23% [100 µM] (active). The growth in the test on SNB-75 CNS is -68.8% [100 µM] (active); in the test on SNB-19 CNS, -51.2% [100 µM] (active); in the test with U251 CNS it was 3.72% [100 µM] (active); in the test on PC-3 prostate, -15.8% [100 µM] (active); in the test with SK-MEL-5 melanoma, -53% [100 µM] (active); in the test with UACC-62 melanoma, -61.1% [100 µM] (active). Further, the values for the growth in the test on LOX IMVI melanoma and in the test on SK-MEL-28 melanoma were -54.4% [100 µM] (active) and -49.6% [100 µM] (active), respectively.
Take `Cn1cc(-c2nnc(-c3cn(C)c4ncccc34)o2)c2ccccc21`: the growth is 60% in the test with DU-145 prostate; 10.3% with K-562 leukemia; 19.3% in the test on MALME-3M melanoma; 38.5% in the test with MDA-MB-231 breast; 10% in the test with RXF 393 renal; 51.1% in the test with SF-268 CNS. The growth in the test on SF-295 CNS is 13.1%; in the test on SF-539 CNS it was 27.7%; in the test with UACC-257 melanoma, 73.6%; in the test with M14 melanoma, 35.5%; with HCT-15 colon, 17.9%; in the test with HT29 colon, 12.1%. Further, the growth in the test on SNB-75 CNS is -18.3% (active); in the test on SNB-19 CNS, 42.3%; in the test on U251 CNS, 30.1%; in the test on PC-3 prostate it was 39.8%; in the test with SK-MEL-5 melanoma, 0.903% (active); in the test with UACC-62 melanoma, 27.7%. In addition, the growth in the test on SK-MEL-28 melanoma was 55.9%.
Regarding `COc1cc(C)cc2oc3oc(=O)c(-c4nc5ccccc5s4)cc3c(=O)c12`, the growth in the test on DU-145 prostate is 98.8%; in the test with K-562 leukemia, 99.8%; in the test with MALME-3M melanoma, 94%; with MDA-MB-231 breast, 95.1%; in the test with RXF 393 renal it was 77.5%; in the test with SF-268 CNS it was 96.6%. Further, the growth with SF-295 CNS is 98.9%; in the test with SF-539 CNS it was 83.7%; in the test on UACC-257 melanoma, 109%; in the test with M14 melanoma, 99%; in the test on HCT-15 colon, 102%; in the test with HT29 colon, 103%. In addition, the growth with SNB-75 CNS was 79.3%; in the test on SNB-19 CNS it was 92.9%; in the test on U251 CNS, 93.4%; in the test with PC-3 prostate it was 94.1%; in the test on SK-MEL-5 melanoma, 99.5%; in the test with UACC-62 melanoma, 67.7%. Further, in the test on SK-MEL-28 melanoma, the growth was 93.2%.
